Test results published in PubChem BioAssay (Tox21).
Inconclusive results are not listed. Calls of active or inactive are those of the source. Unless noted, calls come from the whole dose curve; as a rule, active = well fitted curve in the direction sought with a large enough effect in the repeat runs; inconclusive = weak or mixed curves; inactive = no such curve, though single readings can be large; an effect the other way counts as inactive or inconclusive.

Columns and labels:
[1] = qHTS assay to identify small molecule antagonists of the estrogen receptor alpha (ER-alpha) signaling pathway using the BG1 cell line in the presence of 0.1 nM 17-beta-estradiol - cell viability counter screen (AID 1259241); note: nearly all actives have a fitted effect of over 40% in size
Summary of the method: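 In this screen, hormone-deprived VM7Luc4E2 cells were seeded at 4,000 per well, dosed with compound and 0.1 nM estradiol final, and incubated 22 hr at 37C and 5% CO2; fluorogenic live-cell protease signal reported viability.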

[2] = qHTS assay to identify small molecule antagonists of the androgen receptor (AR) signaling pathway using the MDA cell line in the presence of 0.5 nM R1881 - cell viability counter screen (AID 1259242); note: nearly all actives have a fitted effect of over 45% in size
Summary of the method: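 MDA-kb2 cells (human breast carcinoma, stably carrying MMTV-luciferase reporter) were exposed to compounds with 0.5 nM R1881 (final) for 16 hr at 37C, 0% CO2; viability then read as live-cell protease fluorescence (CellTiter-Fluor, 30 min) in the same wells.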

[3] = qHTS assay to identify small molecule HDAC inhibitors (AID 1259364); note: top concentration of the series differs between compounds; nearly all actives have a fitted effect of over 45% in size
Summary of the method: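 Wild-type HCT-116 cells were plated overnight, exposed to compounds for 2 h at 37 °C, then given HDAC-Glo class I/II luminogenic reagent for 30 min at room temperature before luminescence was read.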

[4] = qHTS assay to identify small molecule HDAC inhibitors - cell viability counter screen (AID 1259365); note: series mostly up to about 92 µM; nearly all actives have a fitted effect of over 50% in size
Summary of the method: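 Measured quantity is CellTiter-Glo luminescence from wild-type HCT-116 cells after compound incubation of 2hr at 37C, 5% CO2; reagent developed 30min at room temperature.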

[5] = qHTS assay to identify small molecule agonists of the sonic hedgehog signaling (Shh) pathway - cell viability counter screen (AID 1259366); note: nearly all actives have a fitted effect of over 50% in size
Summary of the method: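 In quantitative high-throughput format, 3T3 Gli1-Luc cells were exposed to compounds for 24hr and multiplexed for viability using CellTiter-Fluor, incubated 1hr at 37C before the fluorescence read.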

[6] = qHTS assay to identify small molecule antagonists of the sonic hedgehog signaling (Shh) pathway - cell viability counter screen (AID 1259367); note: nearly all actives have a fitted effect of over 55% in size
Summary of the method: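 Cells: 3T3 Gli1-Luc, 2,000/well, 4 hr pre-incubation. Compounds in DMSO, then conditioned medium. Incubation 24 hr, 37C, 5% CO2. CellTiter-Fluor at 23 hr, 1 hr, fluorescence.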

[7] = qHTS assay to identify small molecule agonists of the sonic hedgehog signaling (Shh) pathway (AID 1259368; calls by dose curve; note: series mostly up to about 92 µM; nearly all actives have a fitted effect of over 15% in size)
Summary of the method: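 NIH/3T3-derived 3T3Gli1-Luc cells carrying a stably integrated Gli1 response element–firefly luciferase reporter were plated, left 4 hr at 37 C, then given compounds in DMSO for 24 hr. Luminescence was read 30 min after adding luciferase reagent.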

[8] = qHTS assay to identify small molecule antagonists of the sonic hedgehog signaling (Shh) pathway (AID 1259369; calls by dose curve; note: nearly all actives have a fitted effect of over 45% in size)
Summary of the method: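 NIH/3T3-derived 3T3Gli1-Luc cells with stably integrated Gli1-Luc reporter were preincubated 4hr at 37 C, then given compounds in DMSO plus Shh conditioned medium and incubated 24hr. Firefly luciferase luminescence read after 30min reagent at room temperature.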

[9] = qHTS assay to identify small molecule agonists of the androgen receptor (AR) signaling pathway in the presence of an antagonist - cell viability counter screen (AID 1259379); note: series mostly up to about 92 µM; nearly all actives have a fitted effect of over 25% in size
Summary of the method: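 MDA-kb2 human breast carcinoma cells (stable MMTV-luciferase, AR/GR responsive) were seeded 3,000 cells/well, pre-incubated 5 hr at 37C without CO2, then given 3.0uM nilutamide and compounds at 15 concentrations for 16 hr. Viability was read by CellTiter-Fluor fluorescence.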

[10] = qHTS assay to identify small molecule agonists of the estrogen receptor beta (ER-beta) signaling pathway - cell viability counter screen (AID 1259380); note: nearly all actives have a fitted effect of over 30% in size
Summary of the method: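 ER-beta-UAS-bla HEK293T cells in medium with 2% charcoal-stripped FBS were preincubated 6 hr at 37C, dosed with compound in DMSO for 16 hr, then after the bla read, CellTiter-Glo was added for 30 min at room temperature; luminescence recorded.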

[11] = qHTS assay to identify small molecule antagonists of the estrogen receptor beta (ER-beta) signaling pathway - cell viability counter screen (AID 1259382);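 note: HEK293T cells carrying ER-beta-UAS-bla reporter stimulated with estradiol; series mostly up to about 92 µM; nearly all actives have a fitted effect of over 55% in size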
Summary of the method: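 ER-beta-UAS-bla HEK293T cells (2,000/well, 2% charcoal-stripped FBS) were pre-incubated 6 hr at 37C, then given compound plus 1nM final 17-beta-estradiol for 16 hr. Viability was read in the same wells by CellTiter-Glo luminescence after 30 min at room temperature.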

[12] = qHTS assay to identify small molecule agonists or antagonists of the thyroid stimulating hormone receptor (TSHR) signaling pathway - wild type cell line counter screen (AID 1259384; calls by dose curve)
Summary of the method: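 Counter screen in untransfected Hek293: compounds (15-point titration, triplicate) plus phosphodiesterase inhibitor Ro20-1724 added after 18 h plating; 30 min RT. Intracellular cAMP via competitive d2/cryptate immunoassay, 1 h incubation.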

[13] = target: Thyrotropin receptor (Homo sapiens) (UniProt P16473); test: qHTS assay to identify small molecule antagonists of the thyroid stimulating hormone receptor (TSHR) signaling pathway (AID 1259385; calls by dose curve; note: nearly all actives have a fitted effect of over 20% in size)
Summary of the method: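 Antagonist mode: compound-treated TSHR-expressing HEK293 cells were stimulated with 1.5 ng/mL TSH (final) in presence of Ro20-1724 for 30 min at RT. HTRF cAMP detection after 1 h; each compound tested at 15 concentrations, triplicate.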

[14] = target: Estrogen receptor beta (Homo sapiens) (UniProt Q92731); test: qHTS assay to identify small molecule agonists of the estrogen receptor beta (ER-beta) signaling pathway (AID 1259377; active = well fitted activation curve with a large enough effect in the signal ratio in the repeat runs, not every such curve was filed as active; the % refers to the signal ratio)
Summary of the method: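 Reporter cells (HEK293T, ER-beta-UAS-bla) receive compounds or DMSO after a 6 hr pre-incubation. They then incubate 16 hr at 37C/5% CO2, and fluorescence from LiveBLAzer B/G substrate is measured after 2 hours at room temperature.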

[15] = target: Estrogen receptor beta (Homo sapiens) (UniProt Q92731); test: qHTS assay to identify small molecule antagonists of the estrogen receptor beta (ER-beta) signaling pathway (AID 1259378; active = well fitted inhibition curve with a large enough effect in the signal ratio in the repeat runs, not every such curve was filed as active; the % refers to the signal ratio)
Summary of the method: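 Antagonist mode: compounds added to beta-lactamase reporter HEK293T ER-beta-UAS cells stimulated with E2 (1nM final), 16 hr at 37C. LiveBLAzer B/G FRET substrate, 2 hours room temperature, fluorescence read-out.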

[16] = target: Estrogen receptor (Homo sapiens) (UniProt P03372); test: qHTS assay to identify small molecule agonists of the estrogen receptor alpha (ER-alpha) signaling pathway in the presence of an antagonist (AID 1259383; calls by dose curve; note: top concentration of the series differs between compounds; nearly all actives have a fitted effect of over 15% in size)
Summary of the method: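 VM7Luc4E2 cells (endogenous full-length ER-alpha, 4×ERE-luciferase) were precultured 5 days in phenol red-free medium with 10% charcoal-stripped FBS, given 10.0nM ICI-182,780 (final), then treated with compounds at 15 concentrations for 22hr at 37C; luminescence read with ONE-Glo.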

Measured: Potency

Estrogen receptor (Homo sapiens), sequence (P03372 whole entry, looked up): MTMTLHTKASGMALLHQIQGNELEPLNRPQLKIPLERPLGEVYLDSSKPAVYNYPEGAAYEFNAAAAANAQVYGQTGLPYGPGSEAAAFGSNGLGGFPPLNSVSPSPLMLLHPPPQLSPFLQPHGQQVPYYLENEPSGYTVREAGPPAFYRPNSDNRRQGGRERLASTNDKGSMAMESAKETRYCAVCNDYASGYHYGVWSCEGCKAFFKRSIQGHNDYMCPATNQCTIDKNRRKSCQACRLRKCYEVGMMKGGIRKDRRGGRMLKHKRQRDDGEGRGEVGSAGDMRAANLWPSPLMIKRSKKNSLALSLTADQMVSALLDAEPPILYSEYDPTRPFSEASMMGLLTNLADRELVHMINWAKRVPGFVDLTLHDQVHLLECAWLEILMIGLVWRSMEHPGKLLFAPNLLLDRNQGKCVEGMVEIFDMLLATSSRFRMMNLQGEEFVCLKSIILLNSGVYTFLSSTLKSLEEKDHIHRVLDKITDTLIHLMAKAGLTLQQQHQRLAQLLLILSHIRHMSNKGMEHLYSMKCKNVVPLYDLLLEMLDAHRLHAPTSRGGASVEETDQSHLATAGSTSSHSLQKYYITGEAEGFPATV
Estrogen receptor beta (Homo sapiens), sequence (Q92731 whole entry, looked up): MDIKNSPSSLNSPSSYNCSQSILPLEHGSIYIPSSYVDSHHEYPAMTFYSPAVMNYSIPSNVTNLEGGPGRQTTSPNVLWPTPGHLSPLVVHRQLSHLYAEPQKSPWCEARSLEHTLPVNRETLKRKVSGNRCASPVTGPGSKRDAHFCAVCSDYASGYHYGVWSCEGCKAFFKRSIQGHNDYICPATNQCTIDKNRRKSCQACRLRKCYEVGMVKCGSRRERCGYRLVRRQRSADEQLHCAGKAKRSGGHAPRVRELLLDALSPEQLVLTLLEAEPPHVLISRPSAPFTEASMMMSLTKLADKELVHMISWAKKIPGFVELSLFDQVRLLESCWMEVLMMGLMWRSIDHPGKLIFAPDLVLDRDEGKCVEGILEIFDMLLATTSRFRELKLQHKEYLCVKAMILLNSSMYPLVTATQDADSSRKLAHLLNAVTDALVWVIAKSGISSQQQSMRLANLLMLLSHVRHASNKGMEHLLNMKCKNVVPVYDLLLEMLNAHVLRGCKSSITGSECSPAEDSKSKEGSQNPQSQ
Thyrotropin receptor (Homo sapiens), sequence (P16473 whole entry, looked up): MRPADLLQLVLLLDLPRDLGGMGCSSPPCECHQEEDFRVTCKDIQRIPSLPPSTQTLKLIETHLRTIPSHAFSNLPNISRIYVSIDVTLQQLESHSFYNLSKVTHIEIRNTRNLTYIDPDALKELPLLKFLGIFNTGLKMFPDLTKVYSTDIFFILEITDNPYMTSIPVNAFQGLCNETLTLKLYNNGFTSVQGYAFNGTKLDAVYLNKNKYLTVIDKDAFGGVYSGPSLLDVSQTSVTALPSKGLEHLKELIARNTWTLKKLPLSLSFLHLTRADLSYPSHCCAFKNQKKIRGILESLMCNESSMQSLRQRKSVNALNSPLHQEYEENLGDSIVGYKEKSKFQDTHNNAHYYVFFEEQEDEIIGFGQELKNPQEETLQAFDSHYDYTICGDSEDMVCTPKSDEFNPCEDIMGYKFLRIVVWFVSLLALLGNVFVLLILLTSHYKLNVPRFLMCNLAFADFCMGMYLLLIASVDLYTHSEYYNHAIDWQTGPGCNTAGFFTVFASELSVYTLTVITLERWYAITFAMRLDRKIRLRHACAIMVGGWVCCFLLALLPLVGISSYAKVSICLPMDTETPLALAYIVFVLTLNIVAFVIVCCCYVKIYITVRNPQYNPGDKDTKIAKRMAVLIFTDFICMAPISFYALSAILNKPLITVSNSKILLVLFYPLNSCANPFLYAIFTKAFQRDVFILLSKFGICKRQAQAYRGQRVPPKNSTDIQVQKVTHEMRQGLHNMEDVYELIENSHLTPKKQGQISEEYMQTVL

O=S(=O)(O)c1cccc2c(S(=O)(=O)O)cccc12
inactive: [1] | [2] | [3] | [4] | [5] | [6] | [7] | [8] | [9] | [10] | [11] | [12] | [13]

O=Cc1cccc(Br)c1
inactive: [1] | [2] | [3] | [4] | [5] | [6] | [7] | [8] | [14] | [15] | [9] | [10] | [12] | [13]

CCCCCCCCCCCCSC
inactive: [1] | [2] | [3] | [4] | [5] | [6] | [7] | [8] | [14] | [15] | [9] | [10] | [11] | [12] | [13]

CCO[Si](OCC)(OCC)c1ccccc1
inactive: [1] | [2] | [3] | [4] | [5] | [6] | [7] | [8] | [14] | [15] | [9] | [10] | [11] | [12] | [13]

O=C1CCCCCCCCCCCCCCO1
inactive: [1] | [2] | [3] | [4] | [5] | [6] | [7] | [8] | [14] | [15] | [9] | [10] | [12]

Clc1cc(Cl)cc(Cl)c1
inactive: [1] | [2] | [3] | [4] | [5] | [6] | [7] | [14] | [15] | [9] | [10] | [11] | [16] | [12] | [13]

COc1ccnc(CS(=O)c2nc3cc(OC(F)F)ccc3[nH]2)c1OC (configuration not stated)
inactive: [1] | [2] | [3] | [4] | [5] | [6] | [7] | [9] | [11] | [16] | [12] | [13]

CC(C)(C#N)Nc1nc(Cl)nc(NC2CC2)n1
inactive: [1] | [2] | [3] | [4] | [5] | [6] | [7] | [9] | [11] | [12] | [13]

Cc1nc(C2CCCCC2)c(-c2ccc(S(N)(=O)=O)c(F)c2)o1
inactive: [1] | [2] | [3] | [4] | [5] | [6] | [7] | [8] | [14] | [15] | [9] | [10] | [11] | [16] | [12] | [13]

O=C1NC(=O)C2CC=CCC12 (configuration not stated)
inactive: [1] | [2] | [3] | [4] | [5] | [6] | [7] | [8] | [14] | [15] | [9] | [10] | [12]
